# Key:
# Experiment in all cases: PBM binding z-score (relative to random genomic background probes); higher = stronger binding; sequences stand for … in GC…GCGATTGACAGCGTAGAATGAAGG
# [1] = system: RARb homodimer (NR concentration 270 nM)
# Method in brief: (§1)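 For binding z-scores, the reference was random background probes on custom Agilent 4×180K protein-binding microarrays. These arrays were incubated 1 h with ligand-free nuclear receptor dimers in PBS pH 7.4, 2% milk, 0.02% Triton X-100, 1 mM DTT, 0.2 mg/mL BSA and 0.4 mg/ml salmon testes DNA. Fluorescence was scanned after antibody detection of each partner (one per run) and regression-normalized.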
# [2] = system: RARg:RXRa (NR concentration 270 nM, RXRa partner concentration 90 nM)
# Method in brief: as §1
# [3] = system: RARg homodimer (NR concentration 270 nM)
# Method in brief: as §1
# [4] = system: RXRa DBDmut IVT, anti-RXR (DBD mutation: RXRa K156A/R161A, NR concentration 90 nM)
# Method in brief: as §1
# [5] = system: RXRa homodimer (NR concentration 180 nM)
# Method in brief: as §1
# [6] = system: THRa:RXRa (NR concentration 90 nM, RXRa partner concentration 90 nM)
# Method in brief: as §1
# [7] = system: THRa homodimer (NR concentration 90 nM)
# Method in brief: as §1
# [8] = system: VDR homodimer (NR concentration 270 nM)
# Method in brief: as §1
Sequence,PBM binding z-score [1],PBM binding z-score [2],PBM binding z-score [3],PBM binding z-score [4],PBM binding z-score [5],PBM binding z-score [6],PBM binding z-score [7],PBM binding z-score [8]
ACATACAGGTGATGAAGGTAACTCAGGCTATCAT,0.492,0.787,0.615,0.27,0.874,1.16,0.135,0.174
GCTAGCAGGCCATTTGGGTCTCTCAATGACGGGC,-0.614,-0.279,-0.301,-0.264,-0.294,0.0257,-0.703,-0.774
CAGCCAAGGTCAGGGCCAGTATAGGAGGAACGTT,3.64,4.92,5.59,1.64,4,3.36,1.78,0.93
GCTAGCAGACCATTTGGGTCACTCAATGACGGGC,1.42,0.72,0.826,-0.303,0.514,1.38,0.434,-0.19
ATACCAAGGTGATCGTGAGGTCGTTAATACTAAC,1.68,1.93,0.856,0.881,1.32,3.3,2.44,3.04
GATACAGGGTCAGGTAGAGGCCAGAGTATGGAAA,3.48,6.43,4.46,0.77,4.13,3.18,0.846,1.25
TAGCCTATGTCAGATCGGGCCAGTATACGCTATA,-0.337,-0.0162,-0.00722,-0.495,-0.0681,1.45,-0.592,-0.48
